# Experimental data as given in the supplement of paper PMC3334620.
# The full ranking holds about 33,000 sequences; the median of “E-score (-0.5 to 0.5)” is about -0.016, and the highest 2% start at about 0.32. Shown is part of a subset that was picked to be rich in the highest values.
# Biological target: T1, Stp1 (UniProt B3LFK1)
# T1 sequence: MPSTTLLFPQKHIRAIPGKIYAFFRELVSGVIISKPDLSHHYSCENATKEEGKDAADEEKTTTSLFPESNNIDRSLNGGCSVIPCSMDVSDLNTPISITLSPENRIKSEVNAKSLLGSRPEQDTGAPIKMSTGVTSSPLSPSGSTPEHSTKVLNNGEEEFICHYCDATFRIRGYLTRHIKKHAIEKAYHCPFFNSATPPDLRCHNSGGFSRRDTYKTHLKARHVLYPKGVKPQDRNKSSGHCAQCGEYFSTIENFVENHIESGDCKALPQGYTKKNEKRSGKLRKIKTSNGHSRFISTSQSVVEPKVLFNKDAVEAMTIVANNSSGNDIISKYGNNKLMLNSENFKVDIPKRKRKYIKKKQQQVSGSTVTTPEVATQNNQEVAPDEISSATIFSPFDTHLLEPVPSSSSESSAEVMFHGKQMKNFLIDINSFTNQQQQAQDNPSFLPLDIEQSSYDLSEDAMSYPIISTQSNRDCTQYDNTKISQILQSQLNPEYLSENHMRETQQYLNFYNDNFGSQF
# Test: PBM E-score (8-mer binding enrichment) (E-score (-0.5 to 0.5)); higher = stronger / more preferred TF binding
# Conditions: protein concentration: 200 nM; construct: GST-full length
# Protocol: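 Universal 'all 10-mer' protein binding microarrays (Agilent AMADID 015681) probed with GST-tagged S. cerevisiae TFs (full-length or DBD) made by in vitro transcription/translation (PURExpress), about 100-200 nM. Bound TF was detected with fluorescent anti-GST. Each ungapped 8-mer (which stands for itself and its reverse complement) is scored by the PBM enrichment score (E-score), a modified Wilcoxon-Mann-Whitney statistic from -0.5 to +0.5, computed with the Universal PBM Analysis Suite. Scale: above 0.35 generally sequence-specific binding.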
row,Sequence,PBM E-score
1,CATACGGC,0.472
2,CTGAGGCA,0.192
3,GCGCGGAA,0.263
4,ACAAACGG,0.352
5,GATGCCGA,0.29
6,TCGGCGAA,-0.0263
7,CAGACGGG,-0.242
8,CTACGGTA,-0.146
9,TATCGAGA,-0.0215
10,CCGAGGCC,-0.22
11,AGGACTGC,-0.256
12,GGGCGACA,0.0209
13,AAGGCAAT,0.253
14,CTCGACAA,-0.0792
15,AACGAGTT,-0.18
16,CTTGGTTC,0.197
17,AGCGGCCT,0.0372
18,AGCGCCTG,-0.0292
19,ACCTCACC,-0.128
20,GCCGCATA,0.457
21,TCCCGCGA,-0.312
22,CGAGGCAG,0.12
23,GAAGTGCC,0.309
24,CTCGCCGC,0.353
25,CATCTCAG,-0.0765

row,Sequence,PBM E-score
1,CCGCCCTA,-0.041
2,CGCGGCTA,0.397
3,GCGGCGAA,0.427
4,CGTTTATA,0.331
5,AAGGCAGG,-0.236
6,ACGGCTGC,0.289
7,ACGCCGCC,0.355
8,CCCGCGCG,0.328
9,GTCGCCGA,0.0933
10,CTCGGCGC,0.382
11,GAAGCGGC,0.426
12,AGCGCGCC,0.196
13,GCGCGAGA,0.107
14,AGCGCGGC,0.402
15,GTCGGCGA,-0.0125
16,TAACAGCA,0.174
17,GCATTTCC,0.146
18,CACCTCAA,0.0958
19,AGTCTGTA,-0.18
20,CGCCGTTA,0.381
21,CATTGCCA,-0.0509
22,ACGCGCAG,-0.103
23,CTAGTGCC,0.301
24,GGAGTCAC,-0.236
25,CGGCAGAC,0.0714

row,Sequence,PBM E-score
1,CCGGCGTC,0.0446
2,GTTGGCAA,0.0689
3,CCTCCCAC,-0.132
4,CCACGGAA,0.198
5,ATAAGGCC,0.0529
6,AGGCATCG,0.348
7,AACACTCT,0.00778
8,ACAGGGGT,-0.338
9,GAACGGGA,-0.0828
10,TATTGCGA,0.165
11,GGGAGCTA,-0.235
12,AGACCTCG,-0.157
13,CTCGCCTC,0.00469
14,AGAAGGCG,0.2
15,TAACCCCA,-0.336
16,CCTTTCCG,0.0145
17,CTCCCCTC,-0.3
18,ATACGGAA,0.268
19,CGATGATC,-0.0137
20,CGCGTGCC,0.325
21,AGGCCGCA,0.162
22,AATGCGGG,0.174
23,CCCCGTAA,-0.0389
24,AAGGCGTC,0.296
25,GGCGCCGA,0.421

row,Sequence,PBM E-score
1,AGGAGGCG,0.201
2,AGTGGGGC,-0.231
3,ACGCCGCA,0.476
4,CGCGGGCA,0.175
5,TCCGGCGA,0.1
6,CACGGCTG,0.363
7,CGGCACCG,0.437
8,AGTCGCCG,0.369
9,AGCCCTGC,0.0478
10,ACAAACGC,0.252
11,AGTTTGGA,0.0815
12,AGTGCCGG,0.211
13,AGCCTTCA,0.108
14,CGCCACAG,-0.0135
15,ATAACCCC,-0.223
16,CTGCCGAA,0.127
17,GACGCGCC,0.348
18,CAGTCTGA,-0.0528
19,CATTGCCG,0.358
20,CCTAGCTC,-0.268
21,ACAACTAT,0.0651
22,ATTTCGCC,0.336
23,AGCATTAA,-0.0764
24,ACGCTAAG,0.00258
25,AAGCCGTC,0.296

row,Sequence,PBM E-score
1,GTACGGGA,0.0383
2,CCGTTAGC,0.0331
3,ATGCCTCA,0.279
4,GATGCAGA,-0.0503
5,ACCGCCGA,0.0744
6,ACCGTCCC,-0.184
7,AAACGCCT,0.141
8,CCGCACGC,0.323
9,CAGAGCCA,-0.148
10,CTCGGTTA,-0.119
11,CTGTCGCA,0.00593
12,CAGCTTGA,-0.0612
13,ATTGCTAC,0.0429
14,AAGCGCGG,0.171
15,AACCAGTT,0.143
16,CACAGTAA,0.209
17,ACAACGGC,0.308
18,CGCGGCCG,0.321
19,ACCGCCCC,-0.144
20,ATCACGGA,-0.0235
21,AGCGTGCC,0.126
22,ACCGGCGA,0.134
23,AGCGCCAA,-0.059
24,AGAGCCGG,-0.0632
25,CCAAGGCC,0.171

row,Sequence,PBM E-score
1,CAGAGCCC,-0.0943
2,CGCGCCGC,0.483
3,CGCCTTCC,0.206
4,GCACTAAC,0.042
5,ACGTATGA,0.15
6,CATCGCGG,0.0513
7,ACGGCGGA,0.314
8,CCCTTGTA,-0.178
9,CATATCTC,-0.0779
10,ATACGCCA,0.0267
11,AGACATTC,-0.19
12,ACGGCATA,0.45
13,CAGCAGTA,-0.0846
14,GATGCCGC,0.466
15,GTGCATAA,0.183
16,CGGCTTAG,0.0549
17,AGCCATCC,0.0193
18,TGGCGCCA,0.26
19,ATGCGGAA,0.164
20,GCAGGAGA,-0.303
21,CTTCTAAA,0.168
22,ACAGTGCG,-0.022
23,CAAGGCGG,0.101
24,CAACGCCC,0.0959
25,CGAGTCGA,-0.00477

row,Sequence,PBM E-score
1,CACCTCCG,-0.0858
2,CGGCATAA,0.358
3,CGGCGCTA,0.453
4,TCCTTGCA,-0.0871
5,ATGGAGGC,-0.236
6,ATCTCCTC,-0.209
7,CGGCGTAG,0.335
8,CCGAGGCA,0.179
9,AACGGCTT,0.366
10,GCGTATGA,0.09
11,GAGAAGCC,-0.0953
12,AGATCCAA,0.0566
13,ATACGGGC,-0.0186
14,CGCGATTC,0.118
15,ACGCCGGA,0.00769
16,AGATGCCT,0.107
17,CAGAAAGG,0.0864
18,CGAACGGC,0.467
19,ATCGTTCG,0.0636
20,ACATACGG,0.261
21,ACCGTGCT,-0.133
22,GAGCCGCC,0.319
